PubChem BioAssay (Tox21)
“And” between values parts separate entries of the source, which are not always exact repeats. Equal values may be shown once. Records with an inconclusive call do not appear. The source made the active and inactive calls. The call rests on the fitted dose curve; in most records, active means well fitted inhibition curve with a large enough effect in the repeat runs; inconclusive means weak or mixed curves; inactive means no such curve, though single readings can be large or run the other way.

Target: Cytochrome P450 2C19 (Homo sapiens) (UniProt P33261)
Sequence (P33261 whole entry, looked up): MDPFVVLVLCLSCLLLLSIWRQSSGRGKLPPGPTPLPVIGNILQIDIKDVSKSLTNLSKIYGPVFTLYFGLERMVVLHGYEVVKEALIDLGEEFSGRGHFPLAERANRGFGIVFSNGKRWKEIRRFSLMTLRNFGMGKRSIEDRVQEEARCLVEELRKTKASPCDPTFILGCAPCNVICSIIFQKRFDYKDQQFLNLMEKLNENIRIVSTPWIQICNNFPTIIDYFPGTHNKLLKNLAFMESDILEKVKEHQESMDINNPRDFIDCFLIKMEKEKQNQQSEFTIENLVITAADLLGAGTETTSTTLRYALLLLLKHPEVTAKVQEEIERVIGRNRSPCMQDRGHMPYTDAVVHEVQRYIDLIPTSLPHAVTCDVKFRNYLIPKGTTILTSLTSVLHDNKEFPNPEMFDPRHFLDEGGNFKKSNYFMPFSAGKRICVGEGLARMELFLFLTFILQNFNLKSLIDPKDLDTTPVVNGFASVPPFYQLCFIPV
Experiment: Cytochrome P450 Family 2 Subfamily C Member 19 (CYP2C19) small molecule antagonists: luciferase reporter qHTS assay (AID 1671197); further: nearly all actives have a fitted effect of over 65% in size
Settings: P450-Glo CYP2C19 enzyme, luciferin luminescence, 1 h; series mostly up to 52.9 µM
Summary of the method: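 P450-Glo CYP2C19 screening system; proluciferin substrate; DMSO compound stocks; 10 min RT preincubation; NADPH regeneration, 1 h at 37C; luciferin detection reagent, 20 min RT; luminescence as RLU.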
Potency means the concentration at half of the fitted maximal effect.

Row | SMILES | Potency
1 | Cc1cc(C2CCCCC2)n(O)c(=O)c1 | inactive
2 | CNC(=O)c1ccccc1 | inactive
3 | Oc1cccc2cc3cccc(O)c3c(O)c12 | 35.7 µM (active)
4 | Nc1ccc(N)c2ccccc12 | 3.17 µM (active)
5 | CCCC(C)c1ccccc1O (stereo not given) | inactive
6 | CC(C)C(C)(C)C(C)(C)C(C)(C)S | 39.9 µM (active)
7 | Cc1ccc2oc(CN(Cc3ccccc3)C(=O)Nc3c(F)cc(F)cc3F)c(-c3ccc(Cl)cc3)c2c1 | 10.9 µM (active)
8 | CC(C)CCCCCCCCCCCCCCC(=O)O | inactive
9 | O=C(c1ccc(O)cc1O)c1ccc(O)cc1O | 28.3 µM (active) and 22.4 µM (active)
10 | O=C(Nc1cccc(C(F)(F)F)c1)c1cc(Br)cc(Br)c1O | 56.4 µM (active)
11 | Clc1ccccc1C(c1ccccc1)(c1ccccc1)n1ccnc1 | 3.99 µM (active) and 2.45 µM (active)
12 | N=C1N=C(N)c2ccccc21 | inactive
13 | CCCN(CCC)c1c([N+](=O)[O-])cc(C(F)(F)F)c(N)c1[N+](=O)[O-] | 2 µM (active)
14 | NC(=O)CC[C@@H]1NC(=O)[C@H](Cc2ccccc2)NC(=O)[C@H](Cc2ccc(O)cc2)NC(=O)CCSSC[C@@H](C(=O)N2CCC[C@H]2C(=O)N[C@@H](CCCN=C(N)N)C(=O)NCC(N)=O)NC(=O)[C@H](CC(N)=O)NC1=O | inactive
15 | CCCCCCCCCCn1cc[n+](CCCCCCCCCC)c1C | 35.6 µM (active)
16 | O=C(Oc1cccc2cccnc12)c1ccccc1 | inactive
17 | Nc1ccc2cc(S(=O)(=O)O)cc(O)c2c1N=Nc1ccccc1C(F)(F)F | 79.6 µM (active)
18 | OC1(c2ccc(Cl)c(C(F)(F)F)c2)CCN(CCCC(c2ccc(F)cc2)c2ccc(F)cc2)CC1 | 15.5 µM (active)

Row | SMILES | Potency
19 | CCCCCCCCCCC=O | inactive
20 | CCCCCCCCCCCCCC[P+](CCCC)(CCCC)CCCC (tested in a mixture with another compound) | 17.9 µM (active)
21 | CCN(CC)CCCC(C)Nc1c2ccc(Cl)cc2nc2ccc(OC)cc12 (stereo not given) | inactive
22 | O=C(OC[C@H]1O[C@@H](OC(=O)c2cc(O)c(O)c(OC(=O)c3cc(O)c(O)c(O)c3)c2)[C@H](OC(=O)c2cc(O)c(O)c(OC(=O)c3cc(O)c(O)c(O)c3)c2)[C@@H](OC(=O)c2cc(O)c(O)c(OC(=O)c3cc(O)c(O)c(O)c3)c2)[C@@H]1OC(=O)c1cc(O)c(O)c(OC(=O)c2cc(O)c(O)c(O)c2)c1)c1cc(O)c(O)c(OC(=O)c2cc(O)c(O)c(O)c2)c1 | inactive
23 | Clc1ccc2n[nH]nc2c1 | inactive
24 | O=c1[nH]cnc2nc[nH]c12 | inactive
25 | Fc1ccc(C(c2ccc(F)cc2)N2CCN(C/C=C/c3ccccc3)CC2)cc1 | inactive
26 | NNc1nc(-c2ccc([N+](=O)[O-])cc2)cs1 | 5.03 µM (active)
27 | CCC(N)(CO)CO | inactive
28 | O=c1cc(-c2ccc(O)cc2)oc2cc(O)cc(O)c12 | 32.1 µM (active) and 39.9 µM (active)
29 | C[C@]12CCC(=O)C=C1CC[C@@H]1[C@@H]2[C@@H](O)C[C@@]2(C)[C@H]1CC[C@]2(O)C(=O)COC(=O)CCC(=O)O | inactive
30 | C=C(C)C(=O)OCC(O)COc1ccc(C(C)(C)c2ccc(OCC(O)COC(=O)C(=C)C)cc2)cc1 (stereo not given) | 7.1 µM (active)
31 | Nc1ccc2c3c(cccc13)-c1ccccc1-2 | 18 µM (active)
32 | C[C@@H]1C[C@H]2[C@@H]3CCC4=CC(=O)C=C[C@]4(C)[C@@]3(Cl)[C@@H](O)C[C@]2(C)[C@@]1(OC(=O)c1ccco1)C(=O)CCl | 9.77 µM (active)
33 | NC(=NCCCCCCN=C(N)/N=C(\N)Nc1ccc(Cl)cc1)/N=C(\N)Nc1ccc(Cl)cc1 | 22.3 µM (active) [middle of 5 runs]
34 | CCCCC(CC)COP(=O)(O)OCC(CC)CCCC (stereo not given) | 31.8 µM (active) and 31.7 µM (active)
35 | Cc1oc(-c2ccccc2)nc1CCC(=O)c1ccc(CC2SC(=O)NC2=O)cc1 (stereo not given) | 11 µM (active)

Target: Cytochrome P450 2C9 (Homo sapiens) (UniProt P11712)
Sequence (P11712 whole entry, looked up): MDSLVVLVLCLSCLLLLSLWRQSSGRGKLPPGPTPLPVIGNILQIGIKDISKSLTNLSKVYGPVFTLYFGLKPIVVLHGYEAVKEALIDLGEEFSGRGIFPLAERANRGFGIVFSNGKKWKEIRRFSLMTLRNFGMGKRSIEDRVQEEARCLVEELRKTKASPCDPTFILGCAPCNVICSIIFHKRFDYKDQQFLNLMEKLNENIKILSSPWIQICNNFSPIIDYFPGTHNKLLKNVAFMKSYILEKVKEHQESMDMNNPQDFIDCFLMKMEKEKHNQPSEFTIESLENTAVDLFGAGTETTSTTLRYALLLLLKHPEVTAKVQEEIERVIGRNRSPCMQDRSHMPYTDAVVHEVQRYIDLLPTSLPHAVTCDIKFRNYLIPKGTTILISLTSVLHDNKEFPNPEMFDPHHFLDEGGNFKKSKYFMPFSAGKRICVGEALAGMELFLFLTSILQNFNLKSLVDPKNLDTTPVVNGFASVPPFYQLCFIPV
Experiment: Cytochrome P450 Family 2 Subfamily C Member 9 (CYP2C9) small molecule antagonists: luciferase reporter qHTS assay (AID 1671198); further: nearly all actives have a fitted effect of over 50% in size
Settings: P450-Glo CYP2C9 enzyme assay, luciferin luminescence; series mostly up to 53 µM
Summary of the method: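 Enzyme-substrate mix preincubated with compound 10 min at room temperature; reaction started with NADPH regeneration solution, 1 h 37C. Luminescent luciferin product read after 20 min detection reagent.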

Row | SMILES | Potency
36 | Cc1cc(C2CCCCC2)n(O)c(=O)c1 | inactive
37 | CNC(=O)c1ccccc1 | inactive
38 | Oc1cccc2cc3cccc(O)c3c(O)c12 | inactive
39 | Nc1ccc(N)c2ccccc12 | 3.99 µM (active)
40 | CCCC(C)c1ccccc1O (stereo not given) | 35.6 µM (active)
41 | CC(C)C(C)(C)C(C)(C)C(C)(C)S | 46.1 µM (active)
42 | Cc1ccc2oc(CN(Cc3ccccc3)C(=O)Nc3c(F)cc(F)cc3F)c(-c3ccc(Cl)cc3)c2c1 | 4.34 µM (active)
43 | CC(C)CCCCCCCCCCCCCCC(=O)O | inactive
44 | O=C(c1ccc(O)cc1O)c1ccc(O)cc1O | inactive
45 | O=C(Nc1cccc(C(F)(F)F)c1)c1cc(Br)cc(Br)c1O | 14.2 µM (active)
46 | Clc1ccccc1C(c1ccccc1)(c1ccccc1)n1ccnc1 | 1.12 µM (active) and 1.1 µM (active)
47 | N=C1N=C(N)c2ccccc21 | inactive
48 | CCCN(CCC)c1c([N+](=O)[O-])cc(C(F)(F)F)c(N)c1[N+](=O)[O-] | 20 µM (active)
49 | NC(=O)CC[C@@H]1NC(=O)[C@H](Cc2ccccc2)NC(=O)[C@H](Cc2ccc(O)cc2)NC(=O)CCSSC[C@@H](C(=O)N2CCC[C@H]2C(=O)N[C@@H](CCCN=C(N)N)C(=O)NCC(N)=O)NC(=O)[C@H](CC(N)=O)NC1=O | inactive
50 | CCCCCCCCCCn1cc[n+](CCCCCCCCCC)c1C | 40 µM (active)
51 | O=C(Oc1cccc2cccnc12)c1ccccc1 | inactive
52 | Nc1ccc2cc(S(=O)(=O)O)cc(O)c2c1N=Nc1ccccc1C(F)(F)F | 63.3 µM (active)
53 | OC1(c2ccc(Cl)c(C(F)(F)F)c2)CCN(CCCC(c2ccc(F)cc2)c2ccc(F)cc2)CC1 | 8.71 µM (active)

Row | SMILES | Potency
54 | CCCCCCCCCCC=O | inactive
55 | CCCCCCCCCCCCCC[P+](CCCC)(CCCC)CCCC (tested in a mixture with another compound) | 11.3 µM (active)
56 | CCN(CC)CCCC(C)Nc1c2ccc(Cl)cc2nc2ccc(OC)cc12 (stereo not given) | inactive
57 | O=C(OC[C@H]1O[C@@H](OC(=O)c2cc(O)c(O)c(OC(=O)c3cc(O)c(O)c(O)c3)c2)[C@H](OC(=O)c2cc(O)c(O)c(OC(=O)c3cc(O)c(O)c(O)c3)c2)[C@@H](OC(=O)c2cc(O)c(O)c(OC(=O)c3cc(O)c(O)c(O)c3)c2)[C@@H]1OC(=O)c1cc(O)c(O)c(OC(=O)c2cc(O)c(O)c(O)c2)c1)c1cc(O)c(O)c(OC(=O)c2cc(O)c(O)c(O)c2)c1 | 21.5 µM (active)
58 | Clc1ccc2n[nH]nc2c1 | inactive
59 | O=c1[nH]cnc2nc[nH]c12 | inactive
60 | Fc1ccc(C(c2ccc(F)cc2)N2CCN(C/C=C/c3ccccc3)CC2)cc1 | 15.5 µM (active)
61 | NNc1nc(-c2ccc([N+](=O)[O-])cc2)cs1 | 5.64 µM (active)
62 | CCC(N)(CO)CO | inactive
63 | O=c1cc(-c2ccc(O)cc2)oc2cc(O)cc(O)c12 | 36.1 µM (active) and 39.9 µM (active)
64 | C[C@]12CCC(=O)C=C1CC[C@@H]1[C@@H]2[C@@H](O)C[C@@]2(C)[C@H]1CC[C@]2(O)C(=O)COC(=O)CCC(=O)O | inactive
65 | C=C(C)C(=O)OCC(O)COc1ccc(C(C)(C)c2ccc(OCC(O)COC(=O)C(=C)C)cc2)cc1 (stereo not given) | 3.99 µM (active)
66 | Nc1ccc2c3c(cccc13)-c1ccccc1-2 | 32.1 µM (active)
67 | C[C@@H]1C[C@H]2[C@@H]3CCC4=CC(=O)C=C[C@]4(C)[C@@]3(Cl)[C@@H](O)C[C@]2(C)[C@@]1(OC(=O)c1ccco1)C(=O)CCl | 8.71 µM (active)
68 | NC(=NCCCCCCN=C(N)/N=C(\N)Nc1ccc(Cl)cc1)/N=C(\N)Nc1ccc(Cl)cc1 | 25.1 µM (active) [middle of 5 runs]
69 | CCCCC(CC)COP(=O)(O)OCC(CC)CCCC (stereo not given) | 22.5 µM (active) and 17.8 µM (active)
70 | Cc1oc(-c2ccccc2)nc1CCC(=O)c1ccc(CC2SC(=O)NC2=O)cc1 (stereo not given) | 7.76 µM (active)
